FGF22 binding – binders of recombinant human FGF22 by thermal shift; Q9HCT0; SYPRO orange fluorescence; percent of sucrose octasulfate shift, DMSO zero; activity (Tm shift, normalised), % at 9.99 µM; 340,000 tested, 1.5% active;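 active = mean Tm shift, scaled 0 neutral to 100 positive control, at about 1.3% or above, every replicate too, limit read from the data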
Target sequence (Q9HCT0 whole entry, looked up): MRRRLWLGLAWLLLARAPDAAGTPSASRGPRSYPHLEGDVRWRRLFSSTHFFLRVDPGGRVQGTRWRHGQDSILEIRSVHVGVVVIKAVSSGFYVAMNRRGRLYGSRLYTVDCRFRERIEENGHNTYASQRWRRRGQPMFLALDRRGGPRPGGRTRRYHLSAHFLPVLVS
ERAP1 inh – inhibitors of human ERAP1 aminopeptidase; Q9NZ08; recombinant ERAP1, Leu-AMC fluorescence, 60 min; inhibition, % at 10.7 µM; 340,000 tested, 0.15% active;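 active = mean replicate inhibition of at least 30%, or all replicates individually reaching that 30% level; inactive = mean below 30% and not every replicate reaching it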;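 note: 0% = neutral control wells and 100% = L-leucinethiol positive control wells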
CASP6 VEID inh – caspase-6 (human) enzyme inhibition | P55212 | purified caspase-6, Z-VEID-R110 cleavage fluorescence | inhibition, % at 12.5 µM | 350,000 tested, 0.53% active;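 active = mean inhibition across replicates at least about 35%, with every replicate also reaching that limit, limit read from the data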;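 note: 0% = median of neutral control wells and 100% = no fluorescence left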
SIRT5 inh – inhibitors of human sirtuin-5 desuccinylase; Q9NXA8; Purified SirT5, succinyl-peptide AMC, trypsin-coupled fluorescence; inhibition, % at 15 µM; 330,000 tested, 1.1% active; in the data active = inhibition above about 15%
Target sequence (Q9NXA8 whole entry, looked up): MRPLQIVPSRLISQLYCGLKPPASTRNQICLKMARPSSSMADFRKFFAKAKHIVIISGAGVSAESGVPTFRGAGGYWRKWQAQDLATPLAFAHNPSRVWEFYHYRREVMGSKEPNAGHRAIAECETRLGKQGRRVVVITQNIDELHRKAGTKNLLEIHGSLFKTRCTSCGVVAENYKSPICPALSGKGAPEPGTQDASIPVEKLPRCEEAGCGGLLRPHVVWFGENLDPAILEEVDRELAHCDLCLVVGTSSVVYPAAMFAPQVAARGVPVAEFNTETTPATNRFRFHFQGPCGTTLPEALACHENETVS
Active calls of the source: *; . = no result given; ! = not active in a repeat. This is a sample that favours compounds with a hit; in the whole collection about 3.1% have one here.

SMILES | FGF22 binding | ERAP1 inh | CASP6 VEID inh | SIRT5 inh
O=C(C[C@@H]1CC[C@@H](NC(=O)c2ccncc2)[C@H](CO)O1)NCCc1ccncc1 | 0 | 1 | 1 | -1
CC(=O)N(C1=C(N2CCOCC2)C(=O)c2ccccc2C1=O)c1ccc(C(=O)O)cc1 | 0 | 1 | 70* | 0
Cc1sc2nc(CN(C(=O)NCc3ccccc3)C3CCCC3)[nH]c(=O)c2c1C | 0 | . | 17 | -4
COc1cccc(S(=O)(=O)N[C@H]2CC[C@H](CCNC(=O)Cc3ccncc3)O[C@@H]2CO)c1 | 0 | 3 | 0 | 16*
CCn1c(C)cc(/C=C2\NC(=O)N(CC(=O)Nc3ccc(F)cc3)C2=O)c1C | 0 | 20 | -2 | -7
Cc1cccc(-c2ccc([C@H]3[C@@H](CO)N4C(=O)CN(C(=O)c5cccnc5)C[C@H]34)cc2)c1 | . | 1 | 4 | 1
C[C@@H]1CN([C@H](C)CO)C(=O)c2cccc(NC(=O)Nc3ccc4c(c3)OCO4)c2O[C@H]1CN(C)Cc1ccc(-c2ccccc2)cc1 | 0 | 0 | -4 | 0
C/C(=N\NC(=O)c1ccccc1O)c1ccc(NC(=O)Cc2ccccc2)cc1 | 0 | 0 | 36* | 0
O=C(NNC(=O)c1ccc(F)cc1F)c1ccc2c(c1)OCO2 | 44* | -2 | -2 | -7
O=C(c1ccccn1)N1C[C@@H]2[C@H](c3ccccc31)[C@H](CO)N2C(=O)C1CC1 | 0 | 1 | 2 | -1
Cc1ccccc1COc1ccc(/C=C(\C#N)C(N)=O)cc1 | 44* | 4 | 0 | 0
C[C@@H]1CN([C@@H](C)CO)C(=O)c2cccc(NS(=O)(=O)c3cn(C)cn3)c2O[C@@H]1CN(C)S(=O)(=O)c1cccs1 | 0 | 0 | 1 | 0
Cc1ccc(S(=O)(=O)Nc2ccc3c(c2)C(=O)N([C@@H](C)CO)C[C@H](C)[C@H](CN(C)S(=O)(=O)c2ccc(Cl)cc2)OCCCC[C@@H](C)O3)cc1 | -1 | . | . | .
C[C@H]1CCCCO[C@H](CN(C)S(=O)(=O)c2cccs2)[C@@H](C)CN([C@@H](C)CO)C(=O)c2cc(NC(=O)c3ccccc3)ccc2O1 | 0 | . | . | .
C[C@H](NC(=O)C[C@@H]1CC[C@@H](NC(=O)CN2CCOCC2)[C@H](CO)O1)c1ccccc1 | 0 | -3 | 3 | 8
COc1ccc(NC(=O)Nc2ccc3c(c2)C(=O)N([C@@H](C)CO)C[C@@H](C)[C@H](CN(C)S(=O)(=O)c2ccc(F)cc2)OCCCC[C@@H](C)O3)cc1 | 0 | 1 | 0 | 15*
CC1Cc2ccccc2N1C(=O)COC(=O)c1ccc([N+](=O)[O-])o1 (stereo not given) | 0 | -1 | 47* | -1
O=C(C[C@H]1C=C[C@@H](NC(=O)Nc2cc(F)ccc2F)[C@H](CO)O1)NCc1ccncn1 | 0 | -1 | 2 | -4
CC(=O)Cc1nsc(Nc2ccc(Cl)cc2)n1 | 43* | 5 | 0 | 1
C[C@@H]1CN([C@@H](C)CO)C(=O)Cc2cc(NS(=O)(=O)c3cn(C)cn3)ccc2O[C@@H]1CN(C)C(=O)Nc1ccc(F)cc1 | 0 | 1 | 2 | -1
Cc1ccc(S(=O)(=O)Nc2ccc3c(c2)C(=O)N([C@H](C)CO)C[C@@H](C)[C@@H](CN(C)S(=O)(=O)c2ccc(Cl)cc2)OCCCC[C@@H](C)O3)cc1 | 25* | . | . | .
Cc1noc(C)c1S(=O)(=O)Nc1ccc2c(c1)C(=O)N([C@@H](C)CO)C[C@H](C)[C@@H](CN(C)Cc1ccncc1)OCCCC[C@H](C)O2 | -1 | -3 | 2 | -1
CCCc1cn(CC[C@H]2CC[C@H](NC(=O)C3CCCCC3)[C@@H](CO)O2)nn1 | 0 | 0 | -1 | 3
Cn1cnc(Sc2ncnc3nc[nH]c23)c1[N+](=O)[O-] | 0 | 41* | 0 | 0
CNC[C@H]1OCCCC[C@@H](C)Oc2ccc(NC(=O)c3ccncc3)cc2C(=O)N([C@@H](C)CO)C[C@H]1C | 0 | 0 | -4 | 4
SMILES | FGF22 binding | ERAP1 inh | CASP6 VEID inh | SIRT5 inh
COc1ccc(S(=O)(=O)Nc2ccc3c(c2)C(=O)N([C@H](C)CO)C[C@H](C)[C@H](CN(C)C(=O)Nc2ccc(F)cc2)OCCCC[C@H](C)O3)cc1 | -1 | 1 | 1 | 17*
C[C@H](CO)N1C[C@H](C)[C@@H](CN(C)CC2CCCCC2)Oc2ccc(NC(=O)Cn3cnnn3)cc2C1=O | 1 | 0 | -7 | 15*!
CO[C@@H]1CN(C)C(=O)c2cc(NC(=O)c3ccc(Oc4ccccc4)cc3)ccc2OC[C@H](C)NC[C@H]1C | 0 | 9 | 3 | 100*
Cc1ccc(NC(=O)C(C)OC(=O)c2n[nH]c3ccccc23)cc1 (stereo not given) | 0 | 2 | 3 | 0
CS(=O)(=O)Nc1cccc(NC(=O)c2cccc3c(-c4ccc(F)c(F)c4)coc23)c1 | 0 | 5 | 0 | 15*
COc1ccc(CN(C)C[C@@H]2Oc3ccc(NC(=O)Nc4ccc5c(c4)OCO5)cc3CC(=O)N([C@@H](C)CO)C[C@H]2C)cc1 | 0 | -3 | 2 | 2
C[C@@H]1CN([C@@H](C)CO)C(=O)c2cc(C#CC3CCCCC3)cnc2O[C@H]1CN(C)S(=O)(=O)c1cccc(F)c1 | 0 | -3 | -1 | 22*
COc1ccc2c3c(n(C)c2c1)[C@@H](CO)N(CC1CCCC1)CC31CCN(C(=O)Nc2ccccc2)CC1 | 0 | 5 | -8 | 11
C[C@H](NC(=O)C[C@H]1C=C[C@H](NC(=O)C2CC2)[C@@H](CO)O1)c1ccccc1 | 0 | -1 | -6 | -5
Nc1ccc2nn(-c3ccccc3)nc2c1 | . | 2 | 2 | -3
CCN(CC)CCCN=C1N[C@@H](c2cccc(C(F)(F)F)c2)C(C(=O)OC)=C(C)N1CC | 0 | 61* | -8 | .
C[C@@H]1CN([C@H](C)CO)C(=O)c2c(c3ccccc3n2C)-c2ccccc2CO[C@H]1CN(C)C(=O)C1CC1 | 1 | 0 | 0 | 4
CCOc1ccccc1NC(=O)COC(=O)C1CC(=O)N(c2c(C)cccc2C)C1 (stereo not given) | 0 | -3 | 0 | 19*
Cc1ccc(S(=O)(=O)Nc2ccc3c(c2)CC(=O)N([C@@H](C)CO)C[C@@H](C)[C@H](CN(C)C(=O)Nc2ccc(F)cc2)O3)cc1 | 0 | 1 | 0 | -1
CCn1c(C)[n+](CC)c2ccc(C(=O)N(C)c3ccccc3)cc21 | 0 | 71* | 1 | -2
NS(=O)(=O)c1ccc(NC(=O)C(Sc2ccccc2)c2ccccc2)cc1 (stereo not given) | 1.4* | -5 | 4 | -2
CCOc1c2ccc(C(=O)N[C@H](C)C3CCCCC3)cc2nn1CCOC | 44* | 16 | 3 | -17
CCN(CC)S(=O)(=O)c1ccc(N2CCOCC2)c(NC(=O)c2ccc(NC(C)=O)cc2)c1 | 0 | 4 | 3 | 15*
O=[N+]([O-])c1cccc(/C=N/Nc2nc(NCc3ccccc3)nc(N3CCOCC3)n2)c1O | 44* | 0 | -2 | 0
CCCNC(=O)Nc1ccc2c(c1)C(=O)N(C)[C@@H]1CC[C@H](CC(=O)OC)O[C@@H]1CO2 | 0 | -1 | 2 | 0
Cc1ccc(S(=O)(=O)N(C)C[C@H]2Oc3ccc(NC(=O)CCCCCC(=O)Nc4ccccc4N)cc3CC(=O)N([C@@H](C)CO)C[C@@H]2C)cc1 | 0 | -2 | 0 | -3
CCCCNc1nc(NCc2ccccc2)nc2ccccc12 | 41 | -5 | 44* | 15
Cc1ccc(-n2cc(-c3ccccc3)c3c(N4CCOCC4)ncnc32)cc1 | 43* | -1 | -4 | -4
CCc1ccc(S(=O)(=O)/N=C2\C=C(Nc3cccc(C(=O)O)c3)C(=O)c3ccccc32)cc1 | 0 | -24 | 100* | -3
CCOc1cc(/C=N/Nc2nc(N3CCCCC3)nc(N3CCCCC3)n2)ccc1OC(=O)c1ccco1 | 43* | -4 | -3 | 1

Screening results: PubChem, Broad Institute
